Bioassay records deposited in PubChem BioAssay by National Center for Advancing Translational Sciences (NCATS).
ALDH1A1 block: qHTS Assay for Inhibitors of Aldehyde Dehydrogenase 1 (ALDH1A1) | Purified ALDH1A1, NADH fluorescence, propionaldehyde substrate | Potency, µM (top dose mostly 75.3 µM), usual class: inhibitors | 220,000 compounds, 7.3% hits
ALOX12 inhib: qHTS Assay for Inhibitors of 12-hLO (12-human lipoxygenase) | Polyunsaturated fatty acid lipoxygenase ALOX12 (Homo sapiens), P18054 | purified 12-hLO, xylenol orange hydroperoxide absorbance | Potency, µM (titrated, usually from 57.1 µM), actives largely listed as inhibitors | 150,000 compounds, 0.12% hits | AID 1452, 2008; active = well fitted inhibition curve with a large enough effect; inconclusive = small, poorly fitted or top-dose-only effect; also: nearly all actives have a fitted effect of over 55% in size
Target sequence (P18054 whole entry, looked up): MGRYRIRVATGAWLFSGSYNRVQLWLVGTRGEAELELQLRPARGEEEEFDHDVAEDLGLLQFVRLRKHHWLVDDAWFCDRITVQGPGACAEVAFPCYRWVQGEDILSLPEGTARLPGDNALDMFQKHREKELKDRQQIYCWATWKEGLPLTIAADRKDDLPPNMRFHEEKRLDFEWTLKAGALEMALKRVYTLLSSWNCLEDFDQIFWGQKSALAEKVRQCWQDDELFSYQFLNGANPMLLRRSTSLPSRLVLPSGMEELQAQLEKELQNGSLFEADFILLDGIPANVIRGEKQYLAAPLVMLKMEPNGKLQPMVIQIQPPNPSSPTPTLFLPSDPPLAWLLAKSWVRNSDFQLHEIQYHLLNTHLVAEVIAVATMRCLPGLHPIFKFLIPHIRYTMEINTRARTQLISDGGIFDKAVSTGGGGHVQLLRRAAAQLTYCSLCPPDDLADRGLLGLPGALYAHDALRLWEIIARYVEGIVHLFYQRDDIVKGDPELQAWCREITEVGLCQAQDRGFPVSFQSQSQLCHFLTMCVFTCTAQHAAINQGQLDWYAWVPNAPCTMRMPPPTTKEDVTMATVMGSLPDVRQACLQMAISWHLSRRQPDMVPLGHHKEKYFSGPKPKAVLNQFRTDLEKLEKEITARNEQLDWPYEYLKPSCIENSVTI
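Lipoxygenase turnover measured by absorbance at 573 and 405 nm after Fe-XO development. Human 12hLO 150 nM, arachidonate 40 uM, pH 7.0 Hepes buffer with detergent; 15 min compound preincubation, 30 min reaction.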
HPGD block: qHTS Assay for Inhibitors of HPGD (15-Hydroxyprostaglandin Dehydrogenase); purified HPGD, NADH fluorescence kinetic, PGE2 substrate; Potency, µM, most hits filed as inhibitors; 150,000 compounds, 4.3% hits; AID 894, 2007
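NADH formation kinetics: reaction with 30 uM PGE2 and 1 mM NAD+ (final), 20 nM enzyme, Tris-HCl pH 8 with Tween 20, after 15 min compound preincubation at room temperature. Fluorescence change, last versus first of five reads.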
LMNA splice mod: qHTS Assay for Modulators of Lamin A Splicing. Potency, µM (top dose mostly 46.1 µM), usual class: inhibitors. 200,000 compounds, 0.01% hits. HeLa LMNA splicing GFP/RFP minigene ratio, 48 h; active = well fitted inhibition curve with a large enough effect in the signal ratio, with a control signal flat, not every such curve was filed as active; inconclusive = small, poorly fitted or top-dose-only effect, or effect the other way, or a change in a side signal; the % refers to the signal ratio
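Read-out is the ratio of GFP to DsRed2 object intensity, acquired by 488 nm laser-scanning cytometry on HeLa lamin A-EGFP minigene reporter cells. Compound incubation 48 hrs at 37 °C in Opti-MEM with 2% FBS; DMSO 0.5% final.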
PNC inhibitor: High Content Assay for Compounds that inhibit the Assembly of the Perinucleolar Compartment; 140,000 compounds, 3.1% hits; PC3M PTB-GFP, PNC prevalence imaging, 16 h; stronger effect = lower value; activity change (PNC), negative = inhibition, % at 10 µM;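 active = readout at or below -70, meaning at least 70% loss of cells showing the perinucleolar compartment, a nuclear body marking cancer cells; inconclusive = readout between -30 and a set limit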
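Read-out is percentage of cells bearing a perinucleolar compartment, from automated 20x imaging of fixed, Hoechst-stained PC3M PTB-GFP cells. Cells were seeded 4 h, then exposed 16 h to compound (23 nl of library stock) in duplicate plates.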
A number is an active result; – = inactive; ? = inconclusive; · = no result shown; [ ] = dose if it differs, or a comment. The list is not random: actives were taken first. Their share in the collection is about 10%. Unless noted, calls follow the shape of the dose curve; as a rule, active = well fitted inhibition curve with a large enough effect (not every such curve was filed as active); inconclusive = small, poorly fitted or top-dose-only effect, or another doubt; inactive = no such curve, though single readings can be large or run the other way.

SMILES | ALDH1A1 block | ALOX12 inhib | HPGD block | LMNA splice mod | PNC inhibitor
COc1cccc(Cn2c(=O)c(C)nc3cnc(OC)nc32)c1 | – | · | · | ? | ·
Cc1ccc(S(=O)(=O)N2CCN(c3ccc([N+](=O)[O-])c(NCCN4CCOCC4)c3)CC2)cc1 | – | – | – | – | -83
CCOc1ccc(S(=O)(=O)NCC(c2ccc(N(C)C)cc2)N2CCCC2)cc1 (centres undefined) | · | · | · | – | ·
CC(C)C(=O)Nc1cccc(NC(=S)NC(=O)c2ccc(Cl)cc2)c1 | 10µM | ? | – | – | ?
COc1ccc(C(=O)N2CCC[C@@]3(CCN(Cc4cc(C(F)(F)F)cc(C(F)(F)F)c4)C3)C2)cc1 | – | – | – | · | ·
CCOC(=O)C1=C(C)N(C)C(=O)NC1c1ccc(C)s1 (centres undefined) | – | – | – | – | –
S=c1[nH]nc(COc2ccc(Cl)cc2)n1Cc1ccccc1 | – | · | · | – | ·
Cc1cccc(CNC(=O)C2CCN(S(=O)(=O)c3ccc4c(c3)CCCN4C(=O)C3CCC3)CC2)c1 | · | · | · | – | ·
S=C(NCc1ccco1)N1CCN(c2ccc(Cl)cc2)CC1 | – | · | · | · | ·
CC1=NN(c2ccc(C)cc2C)C(=O)C1C(c1ccccc1O)C1C(=O)N(c2ccc(C)cc2C)N=C1C (centres undefined) | – | – | – | – | –
Cc1cccc(-c2cccc(-c3cc(=O)oc4cc5c(cc34)OCO5)c2)c1 | ? | –[0.00818 µM] | ? | · | ·
Cn1cccc1/C=N/n1c(-c2ccc(Cl)cc2Cl)n[nH]c1=S | ? | – | 13µM | ? | –
Cc1ccc(SC(=O)COc2ccccc2C)cc1 | – | – | – | – | -112
CCc1ccccc1NC(=O)N1CCN(c2cc(-c3noc(C)n3)ccc2C)CC1 | · | · | · | – | ·
CCC1Oc2ccccc2N(CC(=O)NCc2ccccc2)C1=O (centres undefined) | · | · | · | – | ·
COc1cc(/C=C2\CC/C(=C\c3cc(OC)c(O)c(OC)c3)C2=O)cc(OC)c1O | – | – | ? | ? | –
Nc1nn(-c2ccccc2)c(N)c1N=Nc1ccccc1F | – | – | 13µM | ? | ?
O=C1CSC(=S)N1/N=C/c1ccc(Cl)c([N+](=O)[O-])c1 | 32µM | · | · | · | ·
O=C(Cn1ccn(-c2ccc(F)c(F)c2)c(=O)c1=O)c1ccc(F)cc1 | · | · | · | – | ·
O=C(CCC1N=C2c3ccccc3N=C(SCc3ccc(F)cc3)N2C1=O)NC1CCCCC1 (centres undefined) | · | · | · | – | ·
COc1ccc(C(C)(C)C)cc1S(=O)(=O)N1CCN(C)CC1 | ? | – | – | – | ?
COc1cc(C(C[N+](=O)[O-])c2c(-c3ccccc3)cc3ccccn23)cc(OC)c1OC (centres undefined) | 3.5µM | – | ? | – | –
CC(C)NC(=O)c1ccc2c(=O)n(Cc3ccco3)c(=S)[nH]c2c1 | 8.91µM | – | – | – | –
Cc1ccc[n+](CC(=O)Nc2ccc([N+](=O)[O-])cc2Cl)c1 | 16µM | – | – | – | ?
CC(C)(C)NC(=S)NNC(=O)c1ccccc1Cl | ? | – | – | – | –
SMILES | ALDH1A1 block | ALOX12 inhib | HPGD block | LMNA splice mod | PNC inhibitor
CC1CCC/C(=N\NC(=S)NCc2ccccc2)C1 (centres undefined) | ? | – | – | – | –
O=C(NCC(c1cccnc1)N1CCN(Cc2ccccc2)CC1)C(=O)Nc1ccc(F)cc1 (centres undefined) | · | · | · | – | ·
CCOc1ccc(NC(=O)CN2CCN(CC(=O)Nc3cc(OC)cc(OC)c3)CC2)cc1 | 11µM | – | – | – | –
O=C1CCSC2(C(=O)N(Cc3ccccc3)c3ccccc32)N1c1ccccc1 (centres undefined) | · | · | · | – | ·
CCN(CC(=O)Nc1ccc(N2CCOCC2)cc1)C(=O)COc1ccccc1OC | – | · | · | – | ·
CC1(C)Cc2nc3sc4c(SCC(=O)NCc5ccccc5)ncnc4c3cc2CO1 | 7.9µM | – | – | – | -112
CCOc1cc(C)cc2oc(=O)cc(-c3ccccc3)c12 | 22µM | – | – | ? | –
CC(=O)Oc1ccc(N2C(=O)C3C4C=CC(O4)C3C2=O)cc1 (centres undefined) | 0.45µM | – | 32µM | – | –
CC1(C)CC(=O)C(C(C2=C(O)CC(C)(C)CC2=O)c2cccnc2)C(=O)C1 (centres undefined) | 14µM | – | – | – | ?
CCc1ccc(OCC(=O)N/N=C(\C)c2ccc(-n3ccnc3)cc2)cc1 | – | – | · | – | –
O=c1[nH]c(SCc2n[nH]c(=S)n2-c2ccccc2)nc2sc3c(c12)CCC3 | – | – | 13µM | ? | –
N#CC1=C(SCC(N)=O)NC(=O)CC1c1ccccc1Cl (centres undefined) | 20µM | – | – | – | –
COc1cc(C(=O)NC(=S)Nc2ccc([N+](=O)[O-])cc2C)cc(OC)c1OC | 12.6µM | – | – | – | –
O=C1/C(=C/c2ccncc2)SC(=S)N1C1CCS(=O)(=O)C1 (centres undefined) | 22.4µM | – | – | ? | –
CCOc1ccc(C2c3c(oc4ccccc4c3=O)C(=O)N2CCCN2CCOCC2)cc1 (centres undefined) | 6.31µM | – | – | – | –
CC(=O)c1ccc(-n2c(SCC(=O)c3c[nH]c4ccccc34)nc3ccccc3c2=O)cc1 | – | – | 28µM | ? | ?
Cc1ccc(N2C(=N)SCC2=O)cc1Cl | ? | – | 14µM | – | ?
O=C(C1CCCCC1)N1CCCC(c2nc3c(nnn3Cc3ccccc3)c(=O)[nH]2)C1 (centres undefined) | 15.8µM | – | 14.1µM | – | –
COCCN(C(=O)Cc1cccs1)C(C(=O)NCc1ccc(OC)cc1)c1ccc(OC)cc1 (centres undefined) | 2.2µM | – | – | – | –
Cc1oc(-c2cc(F)ccc2F)nc1CN1CCN(C)C(=O)[C@@H]1C | – | · | · | – | ·
CCCCC1=CC2=CC(=O)C(C)(OC(=O)CC)C(=O)C2=CN1CCCN(CC)CC (centres undefined) | –[13.5 µM] | –[11.4 µM] | – | ? | ·
CCOC(=O)Cc1ccc(NC(=O)N2CCC(CN3CCC(C)CC3)CC2)cc1 | · | · | · | – | ·
O=C(Cc1cccs1)NC1CCCC1 | – | · | · | – | ·
COc1ccc(CN2C(=O)C(O)(CC(=O)c3ccc4c(c3)OCO4)c3ccccc32)cc1OC (centres undefined) | 4.5µM | – | – | – | –
Cc1[nH]c2ccccc2c1C1(O)C(=O)N(Cc2ccc3c(c2)OCO3)c2ccccc21 (centres undefined) | 0.71µM | – | – | – | ?
SMILES | ALDH1A1 block | ALOX12 inhib | HPGD block | LMNA splice mod | PNC inhibitor
O=C1CN(C(=O)c2ccc(Br)o2)C(c2ccccc2)c2cc(Br)ccc2N1 (centres undefined) | 22µM | – | – | – | –
COc1ccc(C(=O)O)cc1Nc1cc(C)nc2ncnn12 | – | – | 25µM | – | –
COC(=O)c1ccc(NC(=O)N2CCN(c3nnc(C)c4c(C)n(-c5ccccc5)nc34)CC2)cc1 | · | · | · | – | ·
CN(C)Cc1ccccc1-c1cncnc1Nc1ccncc1 | – | · | · | – | ·
COc1cccc(-n2nnc3c(=O)n(Cc4cccc(C)c4)cnc32)c1 | ? | – | ? | – | ?
Cc1nn(-c2ccccc2)c(N)c1N=Nc1ccc(Cl)cc1 | – | ? | – | – | -93
CCCn1c(=O)c2c(c3ccccc31)OC(C)C(=O)N2 (centres undefined) | – | – | – | – | -88
O=C(Cc1ccccc1)N/N=C\c1ccc(Br)o1 | – | – | – | – | –
Cc1ccc(C)c(N2CCN(C(=O)CS(=O)(=O)c3cccc4nsnc34)CC2)c1 | · | · | · | – | ·
